Nrf2 activator: activators of Nrf2 (ARE) signaling; Potency, µM (titrated, usually from 46.1 µM), inactives show at the highest dose activation, usual class: activators; AREc32 ARE-luciferase reporter (MCF7-derived line), luminescence, 24 h; 410,000 tested, 0.31% active; note: potency is the fitted concentration of half-maximal effect; % of control where 0% means no effect; nearly all actives have a fitted effect of over 65% in size
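AREc32_Fluc, 1000 cells/well, OPTI-MEM + 5% FBS, o/n 37 deg C 5% CO2; 23 nL cpd by pin tool, 24 hr; Steady-Glo 30 min RT, luminescence.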
IL-2 act: IL-2 activation; 360,000 tested, 0.065% active; AID 652025; activation, % (series mostly up to about 46 µM); IL-2 activation reporter assay, cell-based qHTS; stimulated with anti-CD3/CD4/CD28 beads; in transgenic mouse T cells; in the data active = activation above about 50%; inconclusive = mostly about 30% to 49%; note: 0% is about no effect
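Screening format: compound pinned onto unstimulated transgenic mouse T cells, 60 min incubation, then anti-CD3/anti-CD4/anti-CD28 bead stimulation for 18 hours at 37 degrees C, followed by EGFP and DsRed detection.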
ELG1 repair inh: blocks ELG1-dependent DNA repair in HEK293T cells; HEK293T ELG1-luciferase reporter, luminescence, 16 h; DNA damage induced by 5-fluorouridine; 330,000 tested, 2.3% active; Potency, µM (highest dose often 46.1 µM), for the others: top-dose activity change, negative = inhibition, actives largely listed as inhibitors; note: potency is the fitted concentration of half-maximal effect; % is set by controls: 0 for no effect and ±100 for the full control effect; nearly all actives have a fitted effect of over 55% in size
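Cells (2,000 per well) received 5-fluorouridine plus test compound or DMSO and were incubated 16 hr at 37 °C, 5% CO2. Luciferase activity was read by luminescence 30 min after ONE-Glo addition; signal suppression marked inhibition of damage-induced ELG1 function.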
BRCA1 expr act: increases BRCA1 expression. 380,000 tested, 1.1% active. MCF7-BRCA1-FFLuc reporter, luminescence, 48 h; response scale: scaled: vehicle 0%, 10 µM genistein 100%. Potency, µM (series often up to 46.1 µM), for inactives: at the top dose activation, hits mostly activators; note: potency is the fitted concentration of half-maximal effect; nearly all actives have a fitted effect of over 80% in size
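Luminescence from a BRCA1-driven firefly luciferase in MCF7 cells was read after 48 h compound exposure at 37 C. Data normalized against DMSO and a 10microM genistein activation control, then curve-fitted across the titration.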
* = called active by the depositor; ? = inconclusive; nt = no result shown; [ ] = remark or other dose. Rows were chosen to be rich in hits. Some 3.1% of all compounds tested hit in one or more screens of this group. Unless noted, calls come from the whole dose curve; as a rule, active = well fitted curve in the direction sought with a large enough effect; inconclusive = small, poorly fitted or top-dose-only effect, or another doubt; inactive = no such curve, though single readings can be large; an effect the other way counts as inactive or inconclusive.

SMILES	Nrf2 activator	IL-2 act	ELG1 repair inh	BRCA1 expr act
CCOc1ccc(OCC)c(S(=O)(=O)NCCOC23CC4CC(CC(C4)C2)C3)c1	0%	0	?	-65%
O=C(Nc1ccon1)c1ccc(N2CCCCC2)c([N+](=O)[O-])c1	1%	-1	?	13µM*
CCOC(=O)C(C(=O)OCC)C1N=C(N)N=C2Oc3ccccc3N21 (centres undefined)	2%	0	?	13µM*
c1ccc(-n2nnc3ccccc32)cc1	-1%	0	?	20%
COc1ccccc1NC(=O)CN1CCN(CC(=O)Nc2ccccc2Cl)CC1	-1%	-1	0%	-8%
CCOc1cccc(C(=O)N(Cc2ccc(C)o2)C2CCS(=O)(=O)C2)c1 (centres undefined)	-1%	nt	nt	nt
O=[N+]([O-])c1ccc(COc2ccc(CN3CCCC3)cc2)cc1	6%	1	nt	?
CC1=C(C(=O)N(C(C)C)C(C)C)CC(CC(=O)NCCc2ccccn2)C(=O)N1Cc1ccc(F)cc1 (centres undefined)	0%	-1	nt	14%
CCc1cc(C(=O)OC)c(NC(=O)c2ccoc2C)s1	19%	-2	0%	-29%
C/C(=N\NC(=O)c1ccco1)c1ccc(-c2ccccc2)cc1	5%	1	?	8.9µM*
CC(=O)c1ccc(NC(=O)Nc2cccc3ccccc23)cc1	3%	5	?	4µM*
Clc1ccc(OCc2noc(-c3ccsc3)n2)c(Cl)c1	29%	0	?	3.5µM*
CN1C(=O)/C(=C/c2ccc(OC(=O)c3ccco3)cc2)SC1=S	3%	56*	16%	-4%
Oc1ccccc1-c1cc(-c2ccco2)[nH]n1	?	-3	?	9%
CCOc1ccc(CCNC(=O)c2cc(-c3ccccc3)c(N3CCOCC3)s2)cc1OCC	0%	5	16µM*	-2%
Cc1ccccc1Cn1c(CN2CCc3ccccc3C2)nc2c1c(=O)n(C)c(=O)n2C	1%	-1	13µM*	-50%
CN1CC2(Cc3cc([N+](=O)[O-])ccc31)C(=O)OC(C)(C)OC2=O	nt	nt	nt	22%
Cc1ccc2nc(NC(=O)Cc3cccs3)sc2c1	5%	1	?	66%
CCc1nnc2sc(-c3ccc(NC(=O)c4ccco4)cc3)nn12	4%	0	5%	8%[1.84 µM]
O=c1c2ccccc2nc2ccc(NCc3ccco3)nn12	6%	-2	?	3.5µM*
CC(C)n1c(CN(C)Cc2ccccc2)nc2c1c(=O)n(C)c(=O)n2C	0%	0	4.1µM*	-32%
CC(C)CN(CCCNC(=O)c1cc(=O)[nH]c2ccc(S(=O)(=O)N3CCCCCC3)cc12)CC(C)C	0%	nt	nt	nt
Nc1ccc(-c2nc3ccc([N+](=O)[O-])cc3[nH]2)cc1	5%	-4	?	2µM*
CCOc1ccc(/C=C\C(C)=N\O)cc1	5%	1	?	2.8µM*
O=C(CCl)NCCN1C(=O)S/C(=C\c2cccnc2)C1=O	13µM*	0	-26%	-38%
SMILES	Nrf2 activator	IL-2 act	ELG1 repair inh	BRCA1 expr act
Nc1ccc(-c2nc3ccc(N)cc3[nH]2)cc1	?	0	?	16%
N#CCCn1cc(C=C(C#N)C#N)c(-c2ccc(-c3ccccc3)cc2)n1	2%	1	-19%	0%
COc1ccc(NC(=O)/C=C/c2ccccc2)cn1	0%	-1	?	8.9µM*
CC1(C)CC(C(CC(=O)O)c2ccccc2)CCO1 (centres undefined)	-1%	-2	-33%	-11%
Cc1nnc(SCc2ccccc2)nc1-c1ccccc1	0%	-2	nt	11µM*
O=C(NCC(c1ccco1)N1CCN(c2ccccc2F)CC1)c1ccc2c(c1)OCO2 (centres undefined)	-1%	-4	13µM*	-50%
Cc1cc(Cl)ccc1NC(=O)CCC(=O)N/N=C/c1cc([N+](=O)[O-])ccc1O	4%	-2	7.3µM*	-55%
CC(C)/C=C1\CCc2c([nH]c3ccccc23)C1=O	15%	2	17%	14%
Cc1cccc(C(=O)NNC(=O)c2cccc(C)c2)c1	2%	0	9%	20%
COc1cccc(OC)c1C(=O)Nc1ccc(N2CCN(C(=O)c3ccco3)CC2)cc1	1%	0	18%	9%
CC1(C(=O)Nc2ccc3c(c2)OCCO3)CSCC(=O)N1Cc1ccco1 (centres undefined)	nt	-1	nt	nt
Cc1nc(-c2ccc(C(=O)Nc3ccc(F)cc3)cc2)cs1	1%	-2	?	?
Cc1ccc(NC(=O)C(Cc2ccccc2)n2cccc2)cc1C (centres undefined)	0%	nt	nt	nt
COc1ccccc1N1CCN(C(=O)c2ccc(Nc3nc4ccccc4n4nnnc34)cc2)CC1	1%	nt	nt	nt
CC1CCN(C(=O)C2CCN(C(=O)c3cc4sccc4n3Cc3ccc(F)cc3)CC2)CC1	4%	0	16µM*	-51%
COc1cc(/C=C(\C#N)C(=O)Nc2cccc(C(=O)O)c2)ccc1OCc1ccc(C)cc1	5%	-2	?	5µM*
C[C@H](NC(=O)c1nc[nH]c1C(=O)NCc1ccc(CNC(=O)OC(C)(C)C)cc1)c1ccccc1	-1%	-1	18µM*	-58%
COc1ccc2oc(C(=O)N(C)CCOc3ccccc3)c(C)c2c1	2%	-1	?	11µM*
c1ccc(-c2nc(-c3ccco3)n3ccccc23)cc1	11µM*	-1	-25%	-67%
CCC(Sc1nc2cc(OC)c(OC)cc2c(=O)n1CCc1ccc(OC)c(OC)c1)C(=O)NCCOC (centres undefined)	1%	0	18µM*	22%
Cc1ccc(CNc2ccc3c(c2)ncn3C)cc1	0%	-1	?	5µM*
O=c1/c(=C/c2ccc(O)c([N+](=O)[O-])c2)sc2nc3ccccc3n12	2%	0	?	68%
CCn1c(C(=O)N2CCC(C(=O)N3CCN(c4ccc(OC)cc4)CC3)CC2)cc2sccc21	1%	nt	nt	nt
Cc1nc(/C(N)=N/OC(=O)c2ccccc2Cl)c(C(F)(F)F)o1	10%	0	?	11µM*
O=C(NCC(c1ccc2c(c1)OCO2)N1CCN(c2ccccc2F)CC1)c1ccccc1F (centres undefined)	6%	nt	nt	nt
SMILES	Nrf2 activator	IL-2 act	ELG1 repair inh	BRCA1 expr act
COc1ccc(OC)c(Nc2nc(-c3sc(N)nc3C)cs2)c1	4%	0	12µM*	-54%
CNc1ncc(C(=O)c2ccc(F)cc2)s1	0%	0	?	?
Cc1ccc(Cn2ccc(NC(=O)c3noc4c3CCCC4)n2)cc1	1%	-1	?	5.6µM*
O=C(Nc1ccc2ccccc2n1)c1ccccc1Br	11µM*	0	?	?
Cc1ccc(C(=O)Nc2nc(-c3ccco3)c(-c3ccco3)s2)o1	1.3µM*	2	15%	-63%
COc1ccc2cc(CN(Cc3ccco3)C(=S)NCC3CCCO3)c(=O)[nH]c2c1 (centres undefined)	1%	-3	23µM*	-56%
Cc1cccc(CSc2cn(CC(=O)N3CCOCC3)c3ccccc23)c1	6%	0	?	3.5µM*
Cc1cccc2cc(/C=N/NC(=O)c3ccccc3O)c(Cl)nc12	0%[9.22 µM]	0	23µM*	-1%

Screening results from PubChem.
